Test results: PubChem BioAssay (NCATS)
Results filed as inconclusive are left out. Calls of active or inactive are those of the source. Calls follow the shape of the dose curve; as a rule, active = well fitted cell-killing curve with a large enough effect; inconclusive = small, poorly fitted or top-dose-only effect, or effect the other way; inactive = flat fitted curve, though single readings scatter.

Key:
Experiment in all cases: Primary qHTS to identify gynecologic anti-cancer compounds using libraries of approved drugs and bioactive compounds (AID 1345084); also: nearly all actives have a fitted effect of over 55% in size
[1] = tested on: CASKI; details: Gynecologic cancer cell panel viability, ATPlite luminescence, 48 h; series mostly up to 57.5 µM
Method in brief: (§1)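 Cell viability after 48 h drug treatment, ATPlite luminescence readout; five doses.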

[2] = tested on: Es-2; details: Gynecologic cancer cell panel viability, ATPlite luminescence, 48 h; series mostly up to 57.5 µM
Method in brief: as §1

[3] = tested on: HeLa; details: Gynecologic cancer cell panel viability, ATPlite luminescence, 48 h; series mostly up to 57.5 µM
Method in brief: as §1

[4] = tested on: PA-1; details: Gynecologic cancer cell panel viability, ATPlite luminescence, 48 h; series mostly up to 57.5 µM
Method in brief: as §1

[5] = tested on: SKOV3; details: Gynecologic cancer cell panel viability, ATPlite luminescence, 48 h; series mostly up to 57.5 µM
Method in brief: as §1

[6] = tested on: Tov-21-G; details: Gynecologic cancer cell panel viability, ATPlite luminescence, 48 h; series mostly up to 57.5 µM
Method in brief: as §1

[7] = tested on: Tov112D; details: Gynecologic cancer cell panel viability, ATPlite luminescence, 48 h; series mostly up to 57.5 µM
Method in brief: as §1

[8] = tested on: Hek293T; details: Gynecologic cancer cell panel viability, ATPlite luminescence, 48 h, control line for the selectivity index; series mostly up to 57.5 µM
Method in brief: as §1

[9] = tested on: JEG-3; details: Gynecologic cancer cell panel viability, ATPlite luminescence, 48 h; series mostly up to 57.5 µM
Method in brief: as §1

[10] = tested on: OV90; details: Gynecologic cancer cell panel viability, ATPlite luminescence, 48 h; series mostly up to 57.5 µM
Method in brief: as §1

[11] = tested on: CAOV3; details: Gynecologic cancer cell panel viability, ATPlite luminescence, 48 h; series mostly up to 57.5 µM
Method in brief: as §1
% is scaled to controls: 0 for no effect and ±100 for the full control effect; potency is read from the fitted curve at half-maximal effect.

N#Cc1ccc(Nc2nc(-c3ccc(O)cc3O)cs2)cc1C(F)(F)F
active: Potency [1] 20 µM | Potency [2] 14.1 µM | Potency [3] 7.94 µM | Potency [4] 8.91 µM | Potency [5] 8.91 µM | Potency [6] 5.01 µM | Potency [7] 7.94 µM

Fc1ccc(-n2cc(CCCCN3CCC4(CC3)OCc3ccccc34)c3ccccc32)cc1
inactive: Potency [1] | Potency [2] | Potency [3] | Potency [8] | Potency [9] | Potency [6]

Nc1nc(O)c(C2=C3C(=Nc4ccccc43)C(=O)NCC2)[nH]1
inactive: Potency [1] | Potency [2] | Potency [3] | Potency [8] | Potency [10] | Potency [4] | Potency [6] | Potency [7]

Cn1c(=O)c2c(ncn2Cc2ccc(C(C)(C)C)cc2)n(C)c1=O
active: Potency [9] 14.1 µM | Potency [10] 10 µM
inactive: Potency [11]

CN(C)CC1CCn2c(c(C3=C(c4cn(C)c5ccccc45)C(=O)NC3=O)c3ccccc32)C1 (centres undefined)
active: Potency [11] 22.4 µM | Potency [10] 12.6 µM
inactive: Potency [8] | Potency [9] | Potency [7]

C=C(C=O)[C@]1(O)C[C@@]2(C)C(=CC1=O)C=C[C@H](OC(=O)/C=C/C=C/[C@H](C)CC)[C@@H]2C
inactive: Potency [1] | Potency [2] | Potency [3] | Potency [9] | Potency [7]

COc1cccc(-c2cn(-c3ccc(CCN4CCC(O)CC4)cc3)c3ncnc(N)c23)c1
active: Potency [11] 14.1 µM | Potency [10] 28.2 µM | Potency [4] 12.6 µM | Potency [5] 8.91 µM | Potency [6] 17.8 µM

C[C@@H](Nc1ncnc2[nH]c(-c3ccc(O)cc3)cc12)c1ccccc1
inactive: Potency [2] | Potency [8] | Potency [9] | Potency [10] | Potency [4]
active: Potency [1] 22.4 µM

Cc1ccc(C)c(-c2cc(C(F)(F)F)nn2-c2ccc(S(N)(=O)=O)cc2)c1
inactive: Potency [1]
active: Potency [3] 31.6 µM

CN(C)CCN(Cc1ccc(-c2ccc(CNCCc3ccccc3)cc2)cc1)C(=O)CCC1CCCC1
active: Potency [11] 5.62 µM | Potency [9] 25.1 µM | Potency [10] 22.4 µM | Potency [5] 15.8 µM

Nc1nc(Nc2ccc3c(c2)CCC(N2CCCC2)CC3)nn1-c1cc2c(nn1)-c1ccccc1CCC2 (centres undefined)
inactive: Potency [9] | Potency [10]
active: Potency [11] 7.94 µM | Potency [5] 7.08 µM | Potency [6] 22.4 µM

Cc1cc(N2CCN(C(=O)Oc3ccc(-c4ccccc4)cn3)CC2)c2ccccc2n1
inactive: Potency [11] | Potency [3] | Potency [6] | Potency [7]

CO[C@@H]1CC(OC2CCC3(C)C(CCC45CCC(C6=CC(=O)OC6)C(C)(CCC43)C5=O)C2)O[C@H](C)[C@@H]1O[C@@H]1O[C@H](CO[C@@H]2O[C@H](CO)[C@@H](O)[C@H](O)[C@H]2O)[C@@H](O)[C@H](O)[C@H]1O (some centres undefined)
inactive: activity change, negative = cytotoxicity [1] -0.149% [at 11.6 µM] | activity change, negative = cytotoxicity [10] -22.2% [at 11.6 µM]
active: Potency [2] 3.16 µM | Potency [6] 3.16 µM | Potency [7] 2.82 µM

CC1CCCC(O)CC(=O)c2c(O)cc(O)cc2CC(=O)O1 (centres undefined)
inactive: Potency [11] | Potency [9] | Potency [10] | Potency [6]

COc1cc2c(Nc3cc(F)c(Cl)c(Cl)c3)ncnc2cc1OCC1CCCN(C)CCC1
active: Potency [11] 12.6 µM | Potency [10] 15.8 µM | Potency [5] 17.8 µM
inactive: Potency [9]

O=C(NO)c1cnc(N2CCN(S(=O)(=O)c3ccc4ccccc4c3)CC2)nc1
inactive: Potency [11]
active: Potency [10] 3.98 µM

C=C1C(=O)O[C@@H]2[C@H]1CC(=O)[C@H](C)[C@@](O)(C(=O)/C=C/C)[C@H]2OC(=O)C(C)CC (some centres undefined)
active: Potency [1] 10 µM | Potency [8] 10 µM | Potency [4] 11.2 µM | Potency [6] 12.6 µM
inactive: Potency [3] | Potency [9] | Potency [10]

C=C(C)C(=O)OC1CC2(C)OC(=CC2=O)C(=C)CC2OC(=O)C(=C)C12 (centres undefined)
active: Potency [2] 4.47 µM | Potency [8] 6.31 µM | Potency [4] 7.94 µM | Potency [5] 10 µM | Potency [6] 4.47 µM
inactive: Potency [1] | Potency [3] | Potency [9]

Cc1ccc(-c2c(C(=O)CCl)n(CCCO)c3ncnc(N)c23)cc1
inactive: Potency [1] | Potency [3] | Potency [8] | Potency [9] | Potency [10] | Potency [4] | Potency [5] | Potency [6] | Potency [7]

CC(C)n1nc(C#Cc2ccccc2)c2c(N)ncnc21
inactive: Potency [1] | Potency [2] | Potency [3] | Potency [8] | Potency [10] | Potency [4]

C=C1C(=O)O[C@H]2CC(=C)[C@H]3CC[C@@](C)(O)[C@@H]3CC12 (some centres undefined)
inactive: Potency [1] | Potency [2] | Potency [3] | Potency [10] | Potency [7]

C=C1/C(=C/C=C2\CCC[C@]3(C)[C@@H]([C@H](C)CC[C@@H](O)C(C)(C)O)CC[C@@H]23)C[C@@H](O)C[C@@H]1O
inactive: Potency [1] | Potency [2] | Potency [7]

C=C1C(=O)O[C@@H]2/C=C(\CO)CC/C=C(/C=O)C[C@@H](O)[C@@H]12
active: Potency [2] 31.6 µM | Potency [8] 28.2 µM | Potency [6] 14.1 µM
inactive: Potency [1] | Potency [3] | Potency [9] | Potency [7]

CC(C)C[C@@H]1NC(=O)[C@@H]2C[C@@]34C[C@@H]5[C@@]6(C)CCCC(C)(C)C6CC[C@@]5(C)N(c5ccccc53)[C@H]4N2C1=O (some centres undefined)
inactive: Potency [11] | Potency [3] | Potency [6] | Potency [7]
